ERAP1 inh: human ERAP1 aminopeptidase inhibitors, primary screen, biochemical, single point, plate reader; inhibition, % at 10.7 µM; recombinant ERAP1, Leu-AMC fluorescence, 60 min; actives 0.15% (n = 340,000); Endoplasmic reticulum aminopeptidase 1 (Homo sapiens), Q9NZ08;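 active = mean replicate inhibition of at least 30%, or all replicates individually reaching that 30% level; inactive = mean below 30% and not every replicate reaching it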;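 note: 0% = neutral control wells and 100% = L-leucinethiol positive control wells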
SIRT5 block: SIRT5 desuccinylase inhibitors, primary screen, biochemical, fluorescence imaging, single point, set 5; NAD-dependent protein deacylase sirtuin-5, mitochondrial (Homo sapiens), Q9NXA8; Purified SirT5, succinyl-peptide AMC, trypsin-coupled fluorescence; inhibition, % at 15 µM; actives 1.1% (n = 330,000); in the data active = inhibition above about 15%
Target sequence (Q9NXA8 whole entry, looked up): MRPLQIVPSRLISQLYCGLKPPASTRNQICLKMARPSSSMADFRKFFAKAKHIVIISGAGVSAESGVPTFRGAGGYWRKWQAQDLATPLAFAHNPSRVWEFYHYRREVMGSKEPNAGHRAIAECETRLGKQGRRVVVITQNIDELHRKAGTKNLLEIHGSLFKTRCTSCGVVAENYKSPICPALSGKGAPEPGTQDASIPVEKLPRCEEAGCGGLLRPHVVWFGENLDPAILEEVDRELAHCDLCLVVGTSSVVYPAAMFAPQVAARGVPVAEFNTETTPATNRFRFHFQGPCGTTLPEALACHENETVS
Casp6 inh: human caspase-6 inhibitors, primary screen, biochemical, VEID-R110 fluorescence, single point, set 2 | P55212 | purified caspase-6, Z-VEID-R110 cleavage fluorescence | inhibition, % at 12.5 µM | actives 0.53% (n = 350,000) | AID 686996, 2013;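 active = mean inhibition across replicates at least about 35%, with every replicate also reaching that limit, limit read from the data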;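 note: 0% = median of neutral control wells and 100% = no fluorescence left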
FGF22 binding-1: binders of human FGF22 protein, primary screen, FGF22 synaptogenesis inhibitor project, biophysical, thermal shift, single point; Fibroblast growth factor 22 (Homo sapiens), Q9HCT0; recombinant FGF22 thermal shift, SYPRO orange fluorescence; percent of sucrose octasulfate shift, DMSO zero; activity (Tm shift, normalised), % at 9.99 µM; actives 1.5% (n = 340,000); AID 651658, 2012;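 active = mean Tm shift, scaled 0 neutral to 100 positive control, at about 1.3% or above, every replicate too, limit read from the data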
Target sequence (Q9HCT0 whole entry, looked up): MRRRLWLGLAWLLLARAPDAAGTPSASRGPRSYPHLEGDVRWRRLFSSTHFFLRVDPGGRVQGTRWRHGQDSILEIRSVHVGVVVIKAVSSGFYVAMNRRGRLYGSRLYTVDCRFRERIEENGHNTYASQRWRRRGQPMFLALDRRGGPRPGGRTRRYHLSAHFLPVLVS
FGF22 binding-2: binders of human FGF22 protein, dose response, FGF22 synaptogenesis inhibitor project, biophysical, thermal shift, cherry-pick retest; recombinant FGF22 thermal shift, SYPRO orange fluorescence; AID 720646, 2013; shares compounds with FGF22 binding-1; thermal shift activity, °C (ΔTm) at 38 µM; actives 2% (n = 1,000);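 active = fitted rise in melting shift crosses a set limit at or below the top valid dose tested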
TSA no protein: compound-only thermal shift signal without protein, dose response, artefact control for FGF22 binder project, biochemical, cherry-picked samples, RT-PCR instrument. actives 2% (n = 1,000). compound-only SYPRO orange thermal shift counter-screen, no protein. shares compounds with FGF22 binding-1. AC50, µM (doses to about 38 µM);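 active = rising signal whose fitted curve reaches the 0.54 level within the top valid dose, showing a melting point, actives reach about 13 µM in these data; inactive = the rest, including activity in the opposite direction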; note: value is where the raw curve crosses a fixed level and not half-maximal
Starred values were filed as active, the others as inactive; i = inactive; nt = no result given; ! = not active in a repeat. In the library only some 3.1% were active in any assay of this set; here they are far more common.

SMILES	ERAP1 inh	SIRT5 block	Casp6 inh	FGF22 binding-1	others
COc1ccc(N2C(=O)/C(=C/c3ccc(N(C)C)o3)C(=O)NC2=S)cc1	0.0	0.3	10.6	0.2
COC(=O)C[C@@H]1CC[C@H]2NC[C@H](O)COC[C@@H]2O1	-3.0	-0.7	-1.6	-0.1
O=C1NC(=O)N(c2ccccc2F)C(=O)/C1=C/c1ccc(Sc2nc3ccccc3[nH]2)o1	5.9	22.5*	60.2*	nt
O=C(Cc1cccnc1)N1CCCCN2[C@@H](CO)[C@@H](c3ccc(/C=C/c4ccccc4)cc3)[C@@H]2C1	-2.9	-0.2	0.1	-0.1
COC(=O)c1nc(-c2ccc3c(n2)C(=O)C(N)=C(OC)C3=O)c(N)c(-c2ccc(OC)c(OC)c2O)c1C	3.1	2.1	54.4*	-0.2
N#Cc1c(N2CCNCC2)nc(-c2ccco2)c2c1CCCC2	44.8*	0.0	0.5	1.9*
C[C@]12CCC3C(CC[C@H]4[C@@H](O)[C@H](O)CC[C@]34C)C1CCC2=O (stereo partly specified)	-1.2	nt	-1.1	46.1*
COc1ccc(-c2ccc([C@H]3[C@H]4CN(C(=O)Cc5ccccc5)CCCCN4[C@H]3CO)cc2)cc1	3.8	0.8	-3.9	0.0
Cc1ccc(S(=O)(=O)N(C)C[C@@H]2Oc3cc(Br)ccc3S(=O)(=O)N([C@@H](C)CO)C[C@H]2C)cc1	0.1	6.7	1.9	2.2*	FGF22 binding-2=-0.038;TSA no protein=i
O=C(Cc1cccnc1)N1CCCCN2[C@H](C1)[C@@H](c1ccc(C#CC3CC3)cc1)[C@@H]2CO	0.4	0.3	0.6	-0.4
COC(=O)[C@H]1[C@H](CO)[C@H]2Cn3c(ccc(C4=CCCCC4)c3=O)[C@@H]1N2Cc1cccnc1	1.3	-17.4	-3.1	0.2
Cc1ccc(/C=C2\C(=O)NC(=S)N(c3ccc(F)cc3)C2=O)o1	0.0	12.4	40.6*	0.2
CC(C)CC#Cc1ccc([C@H]2[C@@H](CO)N3CCCCN(C(=O)Cc4ccccn4)C[C@H]23)cc1	-0.4	6.1	-3.0	-0.3
Cc1ccc(OC(=O)N(C)C[C@@H]2OCc3cnnn3CCCC(=O)N([C@@H](C)CO)C[C@H]2C)cc1	-3.6	-1.2	-4.1	-0.1
Cc1ccc(S(=O)(=O)N(C)C[C@H]2Oc3cc(Br)ccc3S(=O)(=O)N([C@H](C)CO)C[C@@H]2C)cc1	-1.3	-4.8	2.2	1.6*!	FGF22 binding-2=-1.86;TSA no protein=10.1µM*
N/C(=N\[N+](=O)[O-])NCCCC(NC(=O)CNC(=O)c1ccccc1)C(=O)O (stereo unspecified)	-3.5	0.6	5.1	2.5*	FGF22 binding-2=0.08;TSA no protein=i
OC(CNCCc1c[nH]c2ccccc12)c1ccccc1 (stereo unspecified)	1.7	-1.7	0.4	1.4*	FGF22 binding-2=-0.171;TSA no protein=i
CC(=O)/C=C/c1ccccc1	-0.5	-5.7	-2.4	0.3
CCC(C)n1c(O)c(C(c2ccccn2)c2c(O)n(C(C)CC)c(=S)[nH]c2=O)c(=O)[nH]c1=S (stereo unspecified)	3.1	0.4	5.9	25.9*	FGF22 binding-2=-0.062;TSA no protein=i
CCC(C)n1c(O)c(C=NC(C)c2ccccc2)c(=O)[nH]c1=S (stereo unspecified)	-1.0	-4.3	-1.5	0.0
C[C@]12CC[C@H](O)CC1=CCC1C2CC[C@@]2(C)C1C[C@@H](O)[C@@H]2O (stereo partly specified)	0.0	-0.1	1.1	0.0
CS(=O)(=O)c1ccc(C2=C(CNC(=O)c3cccs3)[C@H]3CC[C@@H](C2)N3CCOc2ccccc2)cc1	10.1	30.2*	-5.4	0.0
O=C1C(Cl)=CC(=Nc2ccc(O)cc2)C=C1Cl	3.9	-0.2	40.3*	-0.5
CS(=O)(=O)c1ccc(C2=C(CNC(=O)c3nccs3)[C@H]3CC[C@@H](C2)N3CCOc2ccccc2)cc1	nt	nt	1.7	0.0
COc1cccc(N2C(=O)/C(=C/c3ccc(C)o3)C(=O)NC2=S)c1	1.0	13.7	39.7*	-0.1
SMILES	ERAP1 inh	SIRT5 block	Casp6 inh	FGF22 binding-1	others
O=C(/C=C/C=C/c1ccccc1)CC1(O)C(=O)Nc2ccccc21 (stereo unspecified)	3.3	-0.9	2.4	43.4*
CC(=O)C1C(N2CC2)CC2C3CC=C4CC(O)CCC4(C)C3CCC21C (stereo unspecified)	-7.1	-7.7	-13.9	44.1*
N/C(=N\[N+](=O)[O-])N1CCN(C(=O)c2ccccc2)CC1	4.1	-1.5	0.7	0.0
Cc1oc(-c2ccc(F)cc2F)nc1CN1C[C@@H]2C[C@@H](C1)c1cccc(=O)n1C2	1.9	-1.1	0.4	43.6*
O=[As](O)(O)c1ccc(N=Nc2ccc(O)cc2)cc1	5.7	11.3	24.8	0.0
O=C1NC(=O)N(c2cccc(Cl)c2)C(=O)/C1=C\c1ccc(Sc2nc3ccccc3[nH]2)o1	5.8	8.9	69.9*	0.3
CCCNC(=O)[C@H]1[C@H](CO)[C@H]2Cn3c(cccc3=O)[C@H]2N1C	3.3	-1.4	0.7	0.2
COc1ccc(OC(=O)N(C)C[C@H]2OCc3ccccc3-c3c(n(C)c4ccccc34)C(=O)N([C@@H](C)CO)C[C@H]2C)cc1	-0.3	4.3	4.8	-0.8
CCCN1[C@@H]2c3ccc(-c4ccccc4)c(=O)n3C[C@H]1[C@H](CO)[C@H]2C(=O)OC	-0.3	-2.8	1.7	0.0
COC(=O)[C@H]1[C@H](CO)[C@H]2Cn3c(cccc3=O)[C@@H]1N2C(=O)C1CC1	-2.7	-2.4	-1.4	0.1
O=C(c1cccc2ccccc12)C1CCCN(Cc2ccon2)C1 (stereo unspecified)	-1.9	1.0	-1.3	2.2*	FGF22 binding-2=-0.008;TSA no protein=i
OC(c1ccccc1)(c1ccccc1)C1CN2CCC1CC2 (stereo unspecified)	-2.2	-1.9	-1.3	44.1*
OC(c1ccccc1)(c1ccc(Cl)cc1)C1CN2CCC1CC2 (stereo unspecified)	0.4	-4.0	-3.1	0.1
COc1ccc(-c2ccc3n(c2=O)C[C@@H]2[C@@H](CO)[C@H](C(=O)O)[C@H]3N2C(=O)c2ccccc2F)cc1	-1.4	-66.6	-1.3	0.3
Cc1cccc(S(=O)(=O)N2[C@@H]3c4ccc(-c5ccncc5)c(=O)n4C[C@H]2[C@H](CO)[C@H]3C(=O)O)c1	1.7	-33.0	2.8	0.0
C/C=C1\NC(=O)[C@H](C)NC(=O)[C@@H](NC(=O)[C@H](Cc2ccc(O)cc2)NC(=O)[C@@H](NC(=O)/C(C)=C/C)C(C)C)[C@@H](C)OC(=O)[C@H](CCCc2ccc(O)cc2)NC(=O)[C@@H](CCC(=O)O)NC1=O	1.2	22.4*	19.8	0.0
CN1CCN(C(=O)COc2ccc(N(C)S(=O)(=O)c3ccc(F)cc3)cc2)CC1	3.6	23.4*	3.8	-0.1
